# Pf growth 48h: P. falciparum growth inhibition at 48 hours (one generation); P. falciparum luciferase growth in erythrocytes, 48 h; Potency, µM (titrated, usually from 28.7 µM), for inactives: top-dose activity change, negative = inhibition, most hits filed as inhibitors; 310,000 compounds, 5.9% hits; AID 504832; further: on the % scale 0 is the no-effect control and ±100 the full control effect
#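 Compounds are pin-transferred into medium, infected erythrocytes (2% hematocrit, 0.1% parasitemia final) are added, and plates sit one parasite generation at 37 C in 5% CO2. Detection reagent is then added and luminescence measured.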
# HCV inhibitor: HCV inhibition; 340,000 compounds, 3.4% hits; Huh7.5.1 HCVcc-Cre infection, luciferase reporter, 44 h; Potency, µM (series often up to 41.8 µM), without a hit: top-dose activity change, negative = inhibition, actives largely listed as inhibitors; further: on the % scale 0 is the no-effect control and ±100 the full control effect
#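 Luciferase read-out (15 sec integration) after a 15 min room-temperature substrate step quantifies HCVcc-Cre infection. Cells, 1,000 per well, had compound added 4 h post-plating, then virus at ~0.5 moi, and were cultured 44 h.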
# VACV mCherry inh: inhibitors of vaccinia virus infection (mCherry reporter signal); Vaccinia virus mCherry reporter infection, fluorescence; Potency, µM (series often up to 36.5 µM), for the others: top-dose activity change, negative = inhibition, hits mostly inhibitors; 310,000 compounds, 0.63% hits; AID 720579; calls by dose curve; tested in A549 cells; further: on the % scale 0 is the no-effect control and ±100 the full control effect; nearly all actives have a fitted effect of over 35% in size
# Pf growth 96h: inhibits malaria parasite growth, 96 h; 320,000 compounds, 6.9% hits; Potency, µM (top dose mostly 28.7 µM), without a hit: top-dose activity change, negative = inhibition, hits mostly inhibitors; P. falciparum luciferase reporter growth, 96 h; further: on the % scale 0 is the no-effect control and ±100 the full control effect
#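 P. falciparum expressing integrated firefly luciferase, in erythrocytes at 2% hematocrit, 0.05% parasitemia, incubated with compounds 96 h at 37 C, 5% CO2. Growth inhibition read as loss of luminescence; two-generation exposure targets delayed-death apicoplast inhibitors.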
# NS1 inh: blocks influenza NS1 protein function. Potency, µM (titrated, usually from 46.1 µM), inactives show top-dose activity, positive = more growth. 270,000 compounds, 0.4% hits; calls by dose curve; further: actives are rising curves; nearly all actives have a fitted effect of over 50% in size
#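 Read-out: OD600 growth recovery of NS1-expressing budding yeast. Cells grown overnight at 30C in -URA glucose medium, washed, resuspended and diluted 1:100 in 2% galactose assay medium, pH 6.0. Same strain lacking NS1 served as positive control.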
# VACV Venus inh: vaccinia inhibition (Venus reporter) | Vaccinia virus Venus reporter expression, fluorescence | Potency, µM (titrated, usually from 36.5 µM), inactives show at the top dose activity change, negative = inhibition, most hits filed as inhibitors | 330,000 compounds, 0.46% hits; calls by dose curve; tested in A549 cells; further: on the % scale 0 is the no-effect control and ±100 the full control effect; nearly all actives have a fitted effect of over 30% in size
# The depositor's hits bear a star; i = inactive; ? = inconclusive; · = no result shown; [ ] = remark or other dose. In the library only some 11% were active in any assay of this set; here they are far more common. Unless noted, the call rests on the fitted dose curve; in most records, active means well fitted inhibition curve with a large enough effect; inconclusive means small, poorly fitted or top-dose-only effect, or another doubt; inactive means no such curve, though single readings can be large or run the other way. Potency means the concentration at half of the fitted maximal effect.
SMILES,Pf growth 48h,HCV inhibitor,VACV mCherry inh,Pf growth 96h,NS1 inh,VACV Venus inh
CCc1nc2ccccc2n1Cc1cc(=O)n2cc(C)ccc2n1,-17%,-4%,i,1.7µM*,-9%,-18%
Fc1ccc(/C=N/Nc2nc3ccccc3[nH]2)cc1F,0.66µM*,?,·,0.52µM*,·,·
c1ccc(-c2nnc(CN3CCCCC3)o2)cc1,33%,-12%,i,5%,5%,-12%
O=c1cccc2n1CC1CC2CN(Cc2c(Cl)cccc2Cl)C1 (stereo not drawn),-14%,?,·,·,-43%,·
CO[C@H]1[C@H](NC(=O)c2ccsc2)c2ccccc2C12CCN(Cc1ccc3c(c1)OCO3)CC2,·,·,-18%,·,·,-8%
COc1cc(OC)cc(C(=O)Nc2cc(NC(=O)c3ccco3)ccc2OC)c1,?,10µM*,?,3%,-50%,?
Cc1noc(C)c1S(=O)(=O)N1CCN(c2ccccc2Cl)CC1,?,-3%,-17%,15µM*,·,-8%
COc1cc([N+](=O)[O-])ccc1NC(=O)Nn1cnnc1,11%,-8%,·,13µM*,-3%,·
COc1ccc([N+](=O)[O-])cc1-c1[nH]c(-c2ccc(C(=O)O)cc2)nc1-c1ccccc1,8.3µM*,9%,·,?,13%,·
Cc1ccc(-c2cn(CCN)c(-c3ccc(Cl)nc3)n2)cc1,10µM*,1%,i,-5%,·,-9%
O=C1C2C3C=CC(C3)C2C(=O)N1c1nccs1 (stereo not drawn),-7%,8%,·,·,-7%,·
CCC(=Nc1cc(OC)ccc1OC)c1c(O)[nH]c(=O)[nH]c1=O,0%,-13%,·,71%,?,·
CCS(=O)(=O)c1nc(S(=O)(=O)c2ccc(C)cc2)c(N2CC(C)OC(C)C2)s1 (stereo not drawn),-18%,-5%,·,15µM*,-24%,·
O=C(C1=C[C@@H](c2csc3ccccc23)C[C@@H](OCc2ccc(CO)cc2)O1)N1CCN(Cc2ccccc2)CC1,?,?,?,5.2µM*,2%,?
O=C(N/N=C/c1c(O)ccc2ccccc12)c1cccc(C(F)(F)F)c1,3.7µM*,?,3.5µM*,2.6µM*,-51%,?
CCCCCCSc1ccc([C@H]2N[C@@](CC(C)C)(C(=O)OC)[C@H]3C(=O)N(C)C(=O)[C@@H]23)cc1OC,6.6µM*,7.9µM*,-9%,4.7µM*,·,?
CCOC(=O)c1sc2ncn(C(CC)C(=O)OCC)c(=O)c2c1C (stereo not drawn),-28%,-20%,·,2%,-38%,-26%
COc1ccc(CCNC(=O)c2cccc(S(=O)(=O)N3CCCC3)c2)cc1OC,?,-6%,·,?,·,·
CC(NC(=S)Nc1ccc(Cl)cc1Cl)C(c1cccs1)N1CCCC1 (stereo not drawn),?,1%,-23%,12µM*,12%,4%
O=C(OCCCOC(=O)c1ccc(Br)o1)c1ccc(Br)o1,11%,9%,-14%,56%,·,-8%
Cc1oc2ccc(O)c(CN3CCCCC3C)c2c1C(=O)Nc1ccccc1 (stereo not drawn),·,·,-11%,·,·,-8%
Cc1ccc(-c2[nH]nc3c2C(c2ccccc2OC(=O)N2CCOCC2)C(C#N)=C(N)O3)cc1 (stereo not drawn),?,·,0%,10µM*,-132%,-12%
CS(=O)(=O)c1ccc([C@@H](O)[C@@H](CO)NC(=O)C(Cl)Cl)cc1,?,5%,-4%,4.7µM*,·,-16%
COc1cccc(CN2CCN(Cc3ccc(OC)c(OC)c3)CC2CCO)c1 (stereo not drawn),-5%,4%,-5%,9.3µM*,0%,-5%
Cn1c2ccccc2c2cc(/C=N/NC(=O)c3ccc(O)cc3O)ccc21,-30%,-2%,·,37%,8%,·
SMILES,Pf growth 48h,HCV inhibitor,VACV mCherry inh,Pf growth 96h,NS1 inh,VACV Venus inh
Cc1ccc([N+](=O)[O-])c(OCCCN2CCC(Cc3ccccc3)CC2)c1,·,6%,·,·,·,·
CC1CCc2cc(F)cc3c(O)c(C(=O)NCCN(C)C)c(=O)n1c23 (stereo not drawn),0%,-18%,·,9.3µM*,0%,·
Cc1c(C(C)C)c(=O)n(-c2ccc(S(=O)(=O)NC3CCCCC3)cc2)n1C,-7%,5µM*,i,?,·,-9%
O=C(Nc1cc(Cl)ccc1N1CCCC1)C1=NN(c2ccccc2)C(=O)CC1,-10%,-30%,·,9.3µM*,6%,·
CC1CN(S(=O)(=O)c2ccc(NC(=O)c3cc(-c4ccccc4O)n[nH]3)cc2)CC(C)O1 (stereo not drawn),1.7µM*,8.9µM*,·,0.93µM*,·,·
Cc1ccc(-c2nnc(Nc3ccccc3)c3ccccc23)cc1S(=O)(=O)NCC1CCCO1 (stereo not drawn),4.1µM*,?,·,?,6%,·
Cc1ccc(N(CC(=O)N2CCCC2)S(C)(=O)=O)cc1C,-17%,13%,i,7.4µM*,-5%,-8%
c1cc2c(cc1Cn1cnnn1)OCO2,3%,22%,-7%,47%,7%,1%
N#Cc1c(NC(=O)COC(=O)c2ccc(O)cc2O)sc2c1CCC2,16%,7.1µM*,·,?,·,·
Cn1c(=O)n(Cc2ccc(F)cc2)c(=O)c2c1nc1n2CCCN1Cc1ccccc1,2.1µM*,?,·,1.3µM*,-36%,-15%
CCCCN(C(=O)CC1CCCCC1)c1c(N)n(CC(C)C)c(=O)[nH]c1=O,?,4%,-14%,?,·,-9%
CNC(=O)CSc1ncnc2c1cnn2-c1ccccc1,79%,1%,-3%,45%,·,-2%
CC(C)CNC(=O)CN(C1CCCCC1)S(=O)(=O)c1ccccc1,-18%,15%,·,-7%,-5%,·
CCN(C(=O)CSc1nnc(-c2cccs2)n1N)c1c(N)n(Cc2ccccc2)c(=O)[nH]c1=O,?,22%,-14%,-4%,·,-17%
CCOC(=O)c1cc(-c2ccc(Cl)cc2)nc2c1c(C)nn2CCC#N,?,?,i,?,-55%,-11%
Cc1c(C(=O)N2CCCCC2)c(S(=O)(=O)N2CCN(c3ccc(Cl)cc3)CC2)c(C)n1C,?,8%,-13%,-6%,3%,-4%
CCCC(=O)N1CCN(c2ccc(NC(=O)c3ccc(N4CCCC4)c([N+](=O)[O-])c3)cc2Cl)CC1,·,?,-8%,·,·,-9%
O=C1N=c2ccccc2=C1c1sc(Nc2cccc(O)c2)nc1O,125%,-5%,·,?,20%,·
O=C1c2ccccc2C(=O)N1CCCCN1CCN(CCCCN2C(=O)c3ccccc3C2=O)CC1,·,·,·,·,4%,·
CCCC(=O)NC(Nc1ccccc1F)C(Cl)(Cl)Cl (stereo not drawn),?,·,·,?,-8%,·
C(=C\c1sc(Nc2ccccc2)n[n+]1-c1ccccc1)/c1ccccc1,·,-2%,?,·,·,8.9µM*
Cn1nc(C(C)(C)C)c([N+](=O)[O-])c1C(=O)Nc1ccc(Br)cc1,?,13µM*,·,?,?,·
